Sampled rows, rich in hits. Any-hit rate of the full collection: about 4.3%.
MITF act: activators of MITF-driven TRPM1 promoter reporter, primary screen, cell-based, SK-MEL-5, luciferase, single point | SK-MEL-5 TRPM1-promoter luciferase, 24 h; % of positive control, neutral wells = 0 | activation, % at 12.5 µM | 300,000 tested, 0.75% active;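 active = mean activation of at least 80% with every replicate also reaching 80%; inconclusive = mean reaches 80% but some replicate falls short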
SMARCA2 act: SMARCA2 (BRM) function activators, primary screen, cell-based, luminescence, high throughput; MG213 cells, MMTV-luciferase reporter, dexamethasone, overnight; activation, % at 9.1 µM; 370,000 tested, 1% active; AID 652017, 2013; in the data active = activation above about 7.8%
AF4-AF9 inh: inhibitors of AF4 peptide binding to AF9, primary screen, biochemical, AlphaScreen, biotin-AF4 peptide, FLAG-AF9, single point. inhibition, % at 10 µM. 350,000 tested, 0.47% active. Protein AF-9 (Homo sapiens), P42568;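 active = every replicate reaching a set inhibition limit, whatever the replicate mean, cut at about 25% in these data; inconclusive = mean inhibition reaches that limit but some replicates miss it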
Wnt bcat act: Wnt/beta-catenin pathway activators, primary screen, cell-based, plate reader, single point; activation, % at 9.35 µM; Wnt/beta-catenin reporter cell assay, activator; 300,000 tested, 1.2% active; AID 743398, 2014; in the data active = activation above about 30%, passing the limit was not always enough; inconclusive = no clear call, values can overlap the other calls
esBAF inh: Bmi1 luciferase reporter increase in mESCs, primary screen, esBAF inhibitor project, mouse ES cells, Bmi1 luciferase knock-in, single point. 24 h; 100% = twice the neutral-well signal. reporter increase, % at 12.5 µM. 350,000 tested, 2% active. AID 602393, 2012; in the data active = activation above about 40%; inconclusive = no clear call, values can overlap the other calls;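 note: a rise in the Bmi1 reporter signal indicates esBAF inhibition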
FGF22 binding: binders of human FGF22 protein, primary screen, FGF22 synaptogenesis inhibitor project, biophysical, thermal shift, single point; 340,000 tested, 1.5% active; AID 651658, 2012; activity (Tm shift, normalised), % at 9.99 µM; recombinant FGF22 thermal shift, SYPRO orange fluorescence; percent of sucrose octasulfate shift, DMSO zero;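 active = mean Tm shift, scaled 0 neutral to 100 positive control, at about 1.3% or above, every replicate too, limit read from the data; inconclusive = no clear call, values can overlap the other calls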
Target sequence (Q9HCT0 whole entry, looked up): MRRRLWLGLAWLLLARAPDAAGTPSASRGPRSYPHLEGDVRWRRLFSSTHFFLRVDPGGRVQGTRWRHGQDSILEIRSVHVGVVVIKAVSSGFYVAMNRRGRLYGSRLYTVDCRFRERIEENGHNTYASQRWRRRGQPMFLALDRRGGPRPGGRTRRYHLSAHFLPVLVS
A number is an active result; - = inactive; ? = inconclusive; . = no result shown.

SMILES | MITF act | SMARCA2 act | AF4-AF9 inh | Wnt bcat act | esBAF inh | FGF22 binding
COc1ccc(/C=C/c2ccc3cccc(O)c3n2)cc1Br | - | - | - | - | 44 | -
COCC(=O)Nc1ccc2c(c1)[C@H]1C[C@@H](CC(=O)NCCN3CCCCC3)O[C@@H](CO)[C@H]1O2 | . | . | - | . | - | -
Cc1ccc(CN2CCN(Cc3ccccc3)C(CCO)C2)s1 (stereo not drawn) | - | - | - | - | . | -
O=C(Nc1ccccc1)C1CC(=O)N(Cc2ccccc2)C1 (stereo not drawn) | - | - | - | - | - | -
O=C(C[C@@H]1C=C[C@@H](NC(=O)c2cccnc2)[C@@H](CO)O1)NCc1ccc(Cl)c(Cl)c1 | . | . | - | . | - | -
O=C(CSCC(=O)N1CCOCC1)Nc1nc(-c2ccc3c(c2)OCO3)cs1 | . | - | - | - | 54 | -
CCN(C(=O)CSc1nnc(-c2ccncc2)n1C)C1CCS(=O)(=O)C1 (stereo not drawn) | - | - | . | . | . | .
Cc1cc(C)c(NC(=O)c2ccccc2C(=O)c2ccccc2)c(C)c1 | - | - | - | - | . | 43
Cc1cc(/C=C2\C(=N)N3N=CSC3=NC2=O)c(C)n1Cc1ccccc1 | - | - | - | 36 | - | -
Cc1cc(Cl)ccc1NC(=S)NCc1cccs1 | - | - | . | . | . | .
Cc1ccc(CSc2nnc(-c3cccnc3)o2)cc1 | . | . | . | . | - | .
C[C@H]1CN([C@@H](C)CO)C(=O)c2cc(C#CCN(C)C)cnc2O[C@H]1CN(C)C(=O)Nc1cccc(F)c1 | . | . | - | . | - | -
Clc1ccccc1CSc1ncn(-c2ccccc2)n1 | - | - | . | . | 67 | .
C[C@H]1CN([C@@H](C)CO)C(=O)c2cccc(NC(=O)c3nc4ccccc4s3)c2O[C@@H]1CN(C)Cc1ccc(Cl)c(Cl)c1 | . | . | - | . | - | -
O=C(OC12CCCN(C1)/C(=C/c1ccncc1)C2)c1ccccc1 (stereo not drawn) | . | - | . | . | . | .
CN(C)CC(=O)N[C@@H]1CC[C@H](CC(=O)NCCN2CCCCC2)O[C@@H]1CO | . | . | - | . | - | -
Clc1cccc(CSc2ncnc3c2ncn3C2CCCCO2)c1 (stereo not drawn) | - | - | - | - | 76 | -
C[C@H]1CCCCO[C@@H](CN(C)C)[C@@H](C)CN([C@@H](C)CO)C(=O)c2cc(NS(=O)(=O)c3cccs3)ccc2O1 | . | . | - | . | - | -
C/C(=N\OC(=O)NC(C)C)c1sc(-c2ccc(Cl)cc2)nc1C | - | - | . | - | - | .
Cc1nc([N+](=O)[O-])cn1CC(O)c1ccc(Cl)cc1 (stereo not drawn) | . | - | - | 36.9 | . | -
C[C@H](CO)N1C[C@H](C)[C@H](CN(C)Cc2ccc(Cl)c(Cl)c2)Oc2ccc(NS(=O)(=O)c3cccs3)cc2CC1=O | . | . | - | . | - | -
CC(=O)c1ccc(-c2nnc(CCC(=O)N3CCCC(C(=O)CC(C)C)C3)o2)s1 (stereo not drawn) | - | - | - | - | 83 | -
CCN(CC(=O)Nc1c(F)cccc1F)C(=O)CCc1ccc(OC)cc1 | - | - | - | - | . | 44
COc1ccc(-c2cnc3c(c2)C(=O)N([C@@H](C)CO)C[C@H](C)[C@@H](CN(C)C(=O)C2CCCCC2)O3)cc1 | . | . | - | . | - | -
CO[C@@H]1CN(C)C(=O)c2ccc(NC(=O)Nc3ccc(F)cc3)cc2OC[C@H](C)NC[C@H]1C | . | . | - | . | - | -
SMILES | MITF act | SMARCA2 act | AF4-AF9 inh | Wnt bcat act | esBAF inh | FGF22 binding
Cc1cc(NC(=O)CCCS(=O)(=O)c2nc(-c3cccs3)cc(C(F)(F)F)n2)no1 | - | - | . | - | . | .
C/C=C/c1ccc([C@@H]2[C@@H](CO)N3CCCCN(S(=O)(=O)c4cccs4)C[C@@H]23)cc1 | . | . | - | . | . | -
CC(C)C(=O)N1CCC1(C)C(=O)Nc1cc(-c2ccccc2)nn1C (stereo not drawn) | . | - | - | - | 50 | -
Cc1c(NC(=O)COC(=O)C2(c3ccccc3F)CCCC2)c(=O)n(-c2ccccc2)n1C | - | - | - | - | . | 43.1
COc1ccccc1CCC(=O)Nc1ccc(C)cc1Cl | - | - | - | - | . | 43.3
O=C(c1cc2cc(Br)ccc2o1)N1CCCC1 | - | - | - | - | 39 | -
Cc1ccc(C2=NN(C(=S)Nc3ccccc3)C(c3ccco3)C2)cc1 (stereo not drawn) | - | - | . | . | 79.8 | .
C[C@@H]1CN([C@@H](C)CO)C(=O)c2ccccc2-c2ccccc2CO[C@H]1CN(C)S(=O)(=O)c1ccc(F)cc1 | . | . | - | . | - | -
COc1ccc(C(=O)NNC(=O)c2ccccn2)cc1 | - | - | - | - | . | 43.8
OCCC1CN(Cc2cnn(-c3ccc(F)cc3)c2)CCN1Cc1ccsc1 (stereo not drawn) | - | - | - | - | . | -
COc1cc(CNCc2ccccn2)ccc1OCc1ccc(Cl)cc1Cl | - | - | . | . | - | .
O=C1NC[C@@H](c2ccccc2)OC(=O)[C@H](Cc2ccc(F)cc2)C/C=C\C[C@H]1CC(=O)N(CCO)Cc1ccccc1 | - | - | - | - | - | -
Cc1ccc(C(=O)CCC2CCCC2=O)cc1 (stereo not drawn) | - | - | . | . | 57 | .
COCCNC(=O)CSc1nccn1Cc1ccc2c(c1)OCO2 | - | - | - | - | . | 43
O=C(Cc1ccccc1)N1CC(=O)N2[C@H](C1)[C@@H](c1ccc(-c3ccc(F)cc3)cc1)[C@@H]2CO | . | . | - | . | . | -
Cc1ccccc1NC(=S)c1nc2ccccc2[nH]1 | - | - | 27 | - | 49 | -
Cc1ccc(Cc2c(-c3ccco3)nc3ccc(C)cn23)cc1 | . | - | - | - | - | -
CNC(=O)C[C@H]1CC[C@@H]2[C@H](COc3ccc(NC(=O)c4ccc(C(F)(F)F)cc4)cc3C(=O)N2C)O1 | . | . | . | . | - | -
CCc1nc2oc3cc(OC)ccc3c(=O)c2c(=O)n1-c1ccccc1 | - | - | . | - | 45 | .
O=C(/C(=N/N=C/c1ccc(O)c(O)c1)c1ccccc1)c1ccccc1 | - | - | 35 | - | . | -
Cc1ccc(S(=O)(=O)NC(Cc2ccccc2)C(=O)O)cc1 (stereo not drawn) | - | - | - | - | . | -
Cc1cc(=O)n(C)c(=O)n1CCCCOc1cccc([N+](=O)[O-])c1 | - | - | - | - | - | 43.6
CN(C)S(=O)(=O)c1ccc(C(=O)OCc2ccc([N+](=O)[O-])cc2)cc1 | - | - | - | - | . | 44
COc1ccc2nc(Nc3ccccc3OC)sc2c1 | - | - | - | 48.1 | . | -
Cc1ccc(C)c(NC(=O)C2CCCN2S(=O)(=O)c2cccc3cccnc23)c1 (stereo not drawn) | . | - | . | . | . | .
SMILES | MITF act | SMARCA2 act | AF4-AF9 inh | Wnt bcat act | esBAF inh | FGF22 binding
Cc1ccc(C(=O)Nc2ccc3c(c2)CCC3)cc1S(=O)(=O)N1CCOCC1 | - | - | - | ? | 62.4 | -
COc1cccc(-c2cc(C(=O)Nc3ccccc3)c3ccccc3n2)c1 | . | - | - | - | . | -
CC(C)CC1C(C#N)=C(N)Oc2n[nH]c(-c3cccs3)c21 (stereo not drawn) | . | - | . | 37 | - | .
COCCCNc1c2c(nc3ccccc13)CCC2 | . | - | - | - | - | 43.8
O=C(NC(=S)Nc1ccc(CN2CCOCC2)cc1)c1cc2ccccc2o1 | - | - | - | - | . | -
Cc1ccc(-c2csc(C(C#N)=C3CCCC3)n2)cc1 | 98 | - | . | - | 49 | .
Cc1cnc(C(=O)OCC(=O)Nc2sc3c(c2C#N)CCC3)cn1 | - | - | - | - | - | -
Cc1[nH]c2ccccc2c1-c1nc2ccccc2[nH]c1=O | - | - | - | - | - | -
